In the library only some 9.4% were active in any assay of this set; here they are far more common.
SARS PLP yeast – blocks SARS-CoV papain-like protease in a yeast assay; S. cerevisiae expressing SARS-CoV PLpro, growth rescue; Potency, µM (series often up to 32.9 µM), for inactives: at the highest dose activity, positive = growth rescue, hits mostly activators; 0.19% of 330,000 active; calls by dose curve; note: 0% is about no effect; nearly all actives have a fitted effect of over 55% in size
Pf growth 48h – inhibits P. falciparum growth in the first generation, 48 h | Potency, µM (series often up to 28.7 µM), for the others: at the highest dose activity change, negative = inhibition, usual class: inhibitors | P. falciparum luciferase growth in erythrocytes, 48 h | 5.9% of 310,000 active; note: % is set by controls: 0 for no effect and ±100 for the full control effect
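Erythrocytes infected with P. falciparum carrying an integrated firefly luciferase reporter (2% hematocrit, 0.1% parasitemia final) were exposed to compounds in RPMI 1640 with 0.5% Albumax at 37 C, 5% CO2. Growth inhibition was scored as reduced luminescence.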
AMA1-RON2 inh – inhibitors of Plasmodium falciparum AMA1-RON2 interaction. Potency, µM (doses to about 58.2 µM), for the others: at the top dose activity change, negative = inhibition, hits mostly inhibitors. AlphaScreen AMA1-biotinylated RON2 peptide binding. 0.2% of 360,000 active;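 note: 0% = vehicle wells and -100% = peptide control; nearly all actives have a fitted effect of over 45% in size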
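AMA1 (3D7) with his tag at 25 nM final met compounds first, then biotinylated RON2 peptide at 25 nM; detection used donor plus acceptor beads, 10 µg/mL apiece, read by AlphaScreen after 30 min at room temperature.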
Pf growth 96h – P. falciparum growth inhibition at 96 hour, primary screen for plastid delayed-death inhibitors. Potency, µM (series often up to 28.7 µM), for the others: at the highest dose activity change, negative = inhibition, most hits filed as inhibitors. AID 504834. P. falciparum luciferase reporter growth, 96 h. 6.9% of 320,000 active; note: % is set by controls: 0 for no effect and ±100 for the full control effect
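Infected RBCs, 2% Hct / 0.05% parasitemia final; luciferase-reporter P. falciparum; cpd 96 h, 37 C, 5% CO2; luciferase detection reagent; luminescence.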
* marks the source's active call; other numbers are inactive results; u = inconclusive; x = no result given; ! = not active in a repeat; [ ] = dose if it differs, or a comment. Unless noted, calls come from the whole dose curve; as a rule, active = well fitted curve in the direction sought with a large enough effect; inconclusive = small, poorly fitted or top-dose-only effect, or another doubt; inactive = no such curve, though single readings can be large; an effect the other way counts as inactive or inconclusive. Potency is the fitted concentration of half-maximal effect.

SMILES | SARS PLP yeast | Pf growth 48h | AMA1-RON2 inh | Pf growth 96h
CC1(C)CC(=O)C=C(c2ccc(I)cc2)C1 | -0.9% | 4.65µM* | -5.2% | u
Cc1cc(C)c(C(=O)CC2(O)C(=O)Nc3ccccc32)cc1C (stereo not drawn) | 16.9% | x | 2.7% | -1.4%
O=C1NC[C@H](Cc2ccc(O)cc2)N(CCc2cccc(F)c2)C1=O | x | x | -15.7% | x
CCCCCC(=O)Nc1cccc(-c2nc3ncccc3o2)c1 | -3.3% | u | 5.2% | x
COc1cc(/C=C/C(=O)OCC(=O)NC2CCS(=O)(=O)C2)ccc1OC(F)F (stereo not drawn) | -1.7% | u | -11.4% | 22.4%
CCc1cc(-c2nc(N)ncc2-c2ccc(Br)cc2)c(O)cc1OC | 1.2% | -3.9% | -26.3% | 19.0%
Cc1cc(C)cc(NC(=O)C(Sc2nnc(C)c(=O)[nH]2)c2ccccc2)c1 (stereo not drawn) | 1.1% | -2.8% | 32.3% | -1.3%
CCC(C)c1ccc(C(C)NC(=S)NCc2ccc(F)cc2)cc1 (stereo not drawn) | 15.1% | u | 67.4% | u
CCOc1ccc(C2C(C#N)=C(N)Oc3c2c(=O)oc2ccccc32)cc1 (stereo not drawn) | 6.9% | -8.8% | -13.8% | u
Cc1ccccc1NC(=O)C(=O)c1cn(C)c2ccccc12 | 0.5% | 41.7% | 0.0% | -2.0%
CCn1c(SCC(=O)N2CCCc3ccccc32)nnc1-c1c[nH]c2ccccc12 | -5.9% | u | -7.6% | 7.4%
COc1cc2c(cc1OC)C(C(=O)NCCC(C)C)C1CCCCN1C2=O (stereo not drawn) | -9.5% | 8.5% | 1.2% | u
COc1ccc(C(=O)c2sc(Nc3ccccc3)c(C(=O)Nc3ccc(OC)c(OC)c3)c2N)cc1 | 3.9% | 13.1µM* | -6.9% | u
O=C(NC1CC2CCCC(C1)N2Cc1ccccc1)c1ccc([N+](=O)[O-])cc1 (stereo not drawn) | 1.3% | 0.3% | -4.1% | 0.37µM*
Cc1sc2ccccc2c1CC1=NCCN1 | 1.2% | u | 6.2% | 8.49µM*!
S=C1NC[C@H](CC2CCCCC2)N1CC1CCCCC1 | -2.4% | u | 2.6% | u
COc1ccc2c(C)cc(SCC(=O)NC3CCCCC3)nc2c1 | 0.9% | x | 4.8% | x
CC1(C)CC(N=Cc2c(O)n(Cc3ccc4c(c3)OCO4)c(=O)c3ccccc23)CC(C)(C)N1 | -8.5% | 8.28µM* | -10.7% | 10.4µM*
O=C1CCC(=O)N1c1ccc(NCc2ccccc2Cl)c([N+](=O)[O-])c1 | 1.8% | 6.5% | 7.1% | 3.1%
N=c1c2c(n(Cc3cccc(Cl)c3)c3c1CCC3)CCCC2 | -37.8% | 0.262µM* | -4.3% | -106.8%
COC(=O)C1=C(c2ccccc2OCc2ccccc2)C[C@@H]2CC[C@H]1N2C(=O)NCc1cccc(F)c1 | -0.1% | 9.28µM* | -3.1% | u
Cc1ccc(C(=O)OCn2nnc3ccccc3c2=O)cc1[N+](=O)[O-] | 0.2% | 13.5% | 1.6% | 2.62µM*
COc1ccc(C)cc1C(=O)CCC(=O)NCCc1ccc(S(N)(=O)=O)cc1 | 0.2% | -17.0% | -0.1% | -16.1%
COc1ccc(CCNC(=S)N2CCN(S(=O)(=O)c3ccc(C)cc3)CC2)cc1 | -1.2% | 2.94µM* | -1.8% | 2.62µM*
CCN1C[C@@H]2[C@@H]3C(=O)N(Cc4ccccc4)C(=O)[C@@H]3[C@](C)(C1=O)N2C(=O)c1ccc(C)cc1 | x | x | -0.7% | x
SMILES | SARS PLP yeast | Pf growth 48h | AMA1-RON2 inh | Pf growth 96h
COc1ccc(-c2nc3ccccc3c(C(=O)Nc3ccc(S(=O)(=O)Nc4cc(C)on4)cc3)c2C)cc1 | 5.9% | 10.4µM* | -1.7% | u
Cc1cccc(N=c2c([N+](=O)[O-])nn(-c3ccc(Cl)cc3)n2O)c1 | -8.2% | u | -7.1% | -18.7%
Cn1c(=O)n(C/C=C/c2ccccc2)c(=O)c2c1nc1n2CCCN1c1ccc(F)cc1 | 0.1% | 11.7µM* | -2.0% | u
Cc1cc(C)c2c(N)c(C(=O)Nc3cccc(C)c3C)sc2n1 | 0.5% | 1.6% | -4.0% | 25.7%
COc1ccc(-c2nnc3ccc(SCC(=O)Nc4nc5ccccc5s4)nn23)cc1OC | 15.9% | 8.28µM* | -8.4% | u
O=C(CC1SC(N2CCCC2)=NC1=O)Nc1ccc(C(=O)Nc2ncccc2O)cc1 (stereo not drawn) | 4.2% | 2.62µM* | 39.7% | u
CCN1CC=C2C(C#N)=C(N)C(C#N)(C#N)C(CCc3ccccc3)C2C1 (stereo not drawn) | -0.9% | 10.4µM* | 0.2% | 10.4µM*
CC(C)(C)NC(=S)N1CCn2cccc2C1c1cccnc1 (stereo not drawn) | 1.2% | 4.0% | 2.7% | 9.28µM*
O=C(O)C1C2C=CC(O2)C1C(=O)Nc1ccccc1C(F)(F)F (stereo not drawn) | -32.8% | x | -2.1% | -2.1%
Oc1c(C(c2ccccn2)N2CCCCC2)cc(Cl)c2cccnc12 (stereo not drawn) | -24.8% | u | -86.4% | u
N=c1c2c(n(Cc3ccc(Cl)cc3Cl)c3c1CCC3)CCCC2 | -3.3% | 0.185µM* | 36.3% | x
O=C(C1=C[C@@H](C2CC2)C[C@@H](OCCCCO)O1)N1CCN(Cc2ccc3c(c2)OCO3)CC1 | -0.8% | u | 0.2% | u
COCc1cc(CN(C)C(=O)C2CCC(=O)N(Cc3cccc(OC)c3)C2)[nH]n1 (stereo not drawn) | -2.9% | 0.9% | 3.7% | 9.28µM*
COC(=O)C(Cc1c[nH]c2ccccc12)NC(=O)c1ccc2nc[nH]c2c1 (stereo not drawn) | -0.2% | 156.4% | 0.0% | 268.2%
CC(C)(C)OC(=O)NCCCC[C@H](NC(=O)c1nc[nH]c1C(=O)NC1CCN(C(=O)OC(C)(C)C)CC1)C(=O)OC(C)(C)C | -4.0% | 2.08µM* | 132.8% | 2.33µM*
CC(C)(C)[C@@H]1C=C(C(=O)Nc2ccccc2)O[C@H](OCc2ccc(CO)cc2)C1 | 0.7% | u | -0.4% | 8.28µM*
Cc1ccc(OCCNC(=O)C2CCCCC2)cc1 | -0.7% | 20.0%[5.75 µM] | 4.8% | -1.0%
CC[N+]1(C)[C@@H]2CC[C@H]1CC(OC(=O)[C@H]1CCC(C(=O)OC3C[C@H]4CC[C@@H](C3)[N+]4(C)CC)(c3ccccc3)c3ccccc31)C2 (stereo partly drawn) | x | 10.4µM* | -7.5% | 8.28µM*
CCS(=O)(=O)NCCNc1ccc([N+](=O)[O-])cc1 | 0.3% | -2.0% | -19.1% | 11.7µM*
CCCC(C(=O)Nc1ccc(S(=O)(=O)N2CCCC2)cc1)c1ccccc1 (stereo not drawn) | 9.2% | 10.4µM* | 14.9% | u
O=C(CSc1ccccn1)Nc1nc2ccccc2s1 | 7.6% | 44.8% | -1.4% | 2.94µM*
COc1ccccc1CNC(=O)C1CCN(S(=O)(=O)c2cccc([N+](=O)[O-])c2)CC1 | -0.1% | -3.7% | 16.3% | 9.2%

Screens as filed in PubChem BioAssay.
